Compound activity (PubChem BioAssay)
Hits are enriched below; roughly 12% of the tested compounds scored in any of these assays.
AmpC inh detg – qHTS Inhibitors of AmpC Beta-Lactamase (assay with detergent); P00811; AmpC hydrolysis of nitrocefin, absorbance 480 nm, 0.01% Triton; Potency, µM (highest dose often 114 µM), for the others: at the highest dose activity change, negative = inhibition, actives largely listed as inhibitors; 0.041% of 370,000 active;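 further: 0% = no-compound wells and -100% = no-enzyme wells; nearly all actives have a fitted effect of over 25% in size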
Target sequence (P00811 whole entry, looked up): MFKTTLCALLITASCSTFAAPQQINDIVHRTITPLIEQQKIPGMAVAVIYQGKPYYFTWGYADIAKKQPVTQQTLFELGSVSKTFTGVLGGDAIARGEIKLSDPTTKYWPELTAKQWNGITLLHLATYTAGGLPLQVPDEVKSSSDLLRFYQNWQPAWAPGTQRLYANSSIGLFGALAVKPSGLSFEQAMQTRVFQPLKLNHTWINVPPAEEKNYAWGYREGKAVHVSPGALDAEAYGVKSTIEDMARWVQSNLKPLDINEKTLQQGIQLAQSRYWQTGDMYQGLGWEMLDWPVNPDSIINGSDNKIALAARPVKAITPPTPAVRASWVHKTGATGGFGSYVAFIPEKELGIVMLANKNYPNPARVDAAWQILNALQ
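20 mM phosphate pH 7.0 + 0.01% (detergent screen) or 0.0001% Triton X-100; 5.3 nM AmpC reagent; cpd preinc 15 min RT; nitrocefin (800 uM stock) to start; A480 q20 s × 4 min; Activity was normalised to no-enzyme and no-compound control wells.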
Pf growth 96h – Primary qHTS for delayed death inhibitors of the malarial parasite plastid, 96 hour incubation. P. falciparum luciferase reporter growth, 96 h. 6.9% of 320,000 active. Potency, µM (highest dose often 28.7 µM), for the others: at the highest dose activity change, negative = inhibition, actives largely listed as inhibitors; further: on the % scale 0 is the no-effect control and ±100 the full control effect
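Cell-based qHTS: luciferase-tagged P. falciparum in erythrocytes (2% hematocrit, 0.05% parasitemia final) incubated with compounds for 96 hours, 37 C, 5% CO2; luciferase detection reagent then added and luminescence measured.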
Pf growth 48h – Primary qHTS for delayed death inhibitors of the malarial parasite plastid, 48 hour incubation. Potency, µM (top dose mostly 28.7 µM), for the others: at the highest dose activity change, negative = inhibition, hits mostly inhibitors. P. falciparum luciferase growth in erythrocytes, 48 h. 5.9% of 310,000 active; further: on the % scale 0 is the no-effect control and ±100 the full control effect
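First compound was added to culture medium, then infected red cells at 0.1% parasitemia and 2% hematocrit (final). After incubation at 37 C under 5% CO2, luciferase detection reagent was dispensed and light output recorded.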
AmpC inh no detg – qHTS Inhibitors of AmpC Beta-Lactamase (assay without detergent); P00811; AmpC nitrocefin hydrolysis, absorbance 480 nm, 0.0001% Triton; Potency, µM (titrated, usually from 57.1 µM), inactives show top-dose activity change, negative = inhibition, hits mostly inhibitors; 0.52% of 330,000 active;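 further: plate controls were no compound for no effect and no enzyme for full effect; nearly all actives have a fitted effect of over 20% in size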
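20 mM phosphate pH 7.0 + 0.01% (detergent screen) or 0.0001% Triton X-100; 5.3 nM AmpC reagent; cpd preinc 15 min RT; nitrocefin (800 uM stock) to start; A480 q20 s × 4 min; Activity was normalised to no-enzyme and no-compound control wells.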
SARS PLP yeast – qHTS of Yeast-based Assay for SARS-CoV PLP; Potency, µM (top dose mostly 32.9 µM), inactives show at the top dose activity, positive = growth rescue, hits mostly activators; 0.19% of 330,000 active; S. cerevisiae expressing SARS-CoV PLpro, growth rescue; calls by dose curve; further: 0% is about no effect; nearly all actives have a fitted effect of over 55% in size
Sm TGR inh – qHTS Assay for the Inhibitors of Schistosoma Mansoni Peroxiredoxins | Potency, µM (top dose mostly 114 µM), for inactives: at the highest dose activity change, negative = inhibition, actives largely listed as inhibitors | purified TGR, DTNB reduction, TNB absorbance 405 nm | Schistosoma mansoni thioredoxin glutathione reductase (TGR), Q962Y6 | AID 485364, 2010 | 3% of 360,000 active; further: on the % scale 0 is the no-effect control and ±100 the full control effect; nearly all actives have a fitted effect of over 60% in size
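TGR 20 nM + NADPH 100 uM (dispensed conc.), cpd preinc 15 min RT; start with NADPH (500 uM addition) then DTNB (15 mM addition). Kinetic TNB absorbance, 405 nm filter. Four-parameter Hill fit across titration.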
Starred values were filed as active, the others as inactive; ? = inconclusive; . = not tested or not shown. Unless noted, the call rests on the fitted dose curve; in most records, active means well fitted curve in the direction sought with a large enough effect; inconclusive means small, poorly fitted or top-dose-only effect, or another doubt; inactive means no such curve, though single readings can be large; an effect the other way counts as inactive or inconclusive. Potency means the concentration at half of the fitted maximal effect.

SMILES	AmpC inh detg	Pf growth 96h	Pf growth 48h	AmpC inh no detg	SARS PLP yeast	Sm TGR inh
CCOC(=O)c1cc(-c2ccccc2)n(CC(=O)NCc2ccccc2OC)c1C	6%	.	.	.	.	15%
Cc1ccc2c(c1)c1c(c(=O)n(-c3ccccc3)c(=O)n1CC(=O)NCCC1=CCCCC1)n2C	-2%	.	.	.	.	7%
CCCCC(CC)COC(=O)C(C#N)=C(c1ccccc1)c1ccccc1 (centres undefined)	-3%	2.6µM*	2.6µM*	-20%	-1%	-30%
COc1ccc(S(=O)(=O)N2CCCC(C(=O)NCc3ccc(F)cc3)C2)cc1 (centres undefined)	-1%	2%	1%	-10%	-22%	4%
CCC(=O)Nc1c(OC(=O)CC)ccc2c(C)cc(=O)oc12	-3%	3.7µM*	-9%	-10%	14%	-22%
NC(=O)C1CCN(C(=O)c2cc(-c3ccc(Cl)s3)nc3ccccc23)CC1	.	.	.	233%	3%	.
CCOC(=O)Nc1ccc2c(c1)N(C(=O)CN1CCN(C)CC1)c1ccccc1CC2	8%	?	?	15%	7%	-1%
CC1CCN(c2c(NCC3CCC(C(=O)NCc4ccccc4Cl)CC3)c(=O)c2=O)CC1 (centres undefined)	-19%	?	?	-9%	-3%	3%
C=CCc1cccc(/C=N/NC(=O)C(=O)Nc2ccc(C)cc2)c1O	-2%	?	11%	-40%	1%	.
CCOc1ccc(NC(=O)c2cnccn2)cc1	0%	27%	101%	-9%	9%	89µM*
O=C(Oc1cccnc1)c1ccco1	?	8%	18%	-3%	-4%	-4%
CC(N)C(=O)NCC(=O)NC1CSSCC(C(=O)O)NC(=O)C(CO)NC(=O)C(C(C)O)NC(=O)C(Cc2ccccc2)NC(=O)C(C(C)O)NC(=O)C(CCCCN)NC(=O)C(Cc2c[nH]c3ccccc23)NC(=O)C(Cc2ccccc2)NC(=O)C(Cc2ccccc2)NC(=O)C(CC(N)=O)NC(=O)C(CCCCN)NC1=O (centres undefined)	.	?	1%	.	.	.
O=C(NO)c1ccc(C(=O)N(C2CCCCC2)C2CCCCC2)cc1	?	6%	3.3µM*	-14%	1%	0%
COc1ccc(-c2cccc(NC(=O)c3ccco3)c2)nn1	5%	?	?	?	-7%	-33%
CCC(Sc1nc(C)cc(C)n1)C(=O)NC1=NN=C(c2ccc(C)cc2)CS1 (centres undefined)	-4%	10µM*	?	28%	-10%	1%
CCC(C(=O)Nc1ccc(C(C)=O)cc1)n1c(C)c2cnn(-c3ccccc3)c(=O)c2c1C (centres undefined)	18%	.	.	.	.	5%
CC(C)COc1ccc(C(=O)N/C(=C\c2cccc([N+](=O)[O-])c2)C(=O)OC(C)C)cc1	-14%	13%	0.15µM*	6%	0%	21%
COc1ccc(-c2c[n+]3c(n2-c2ccc(C)cc2)CCCCC3)cc1	-5%	0.29µM*	0.93µM*	8%	-1%	7%
COc1ccc(N2C(=O)/C(=C/c3cccs3)C(=O)NC2=S)cc1	1%	17%	-2%	-35%	-5%	35µM*
O=C(Nc1ccccc1-c1ccccc1)NC1CC2CCCC(C1)N2CCc1ccccc1 (centres undefined)	-22%	?	5.2µM*	2%	10%	0%
NC(Cc1ccc(Oc2ccc(O)cc2)cc1)C(=O)O (centres undefined)	-4%	-2%	-7%	-16%	5%	-4%
O=C(CN1CCN(Cc2ccccc2Cl)C1=O)NCc1ccco1	-13%	3.3µM*	6%	-16%	1%	?
